Only some compounds are listed: those with a hit (about 12% of all), similar ones and a draw of the others.
G9a block: inhibitors of human histone lysine methyltransferase G9a. Q96KQ7. G9a H3K9 monomethylation, AlphaScreen, 2 h. Potency, µM (highest dose often 102 µM), for inactives: at the top dose activity, negative = inhibition, hits mostly inhibitors. 350,000 compounds, 8.8% hits. AID 504332; further: on the % scale 0 is the no-effect control and ±100 the full control effect; nearly all actives have a fitted effect of over 75% in size
Target sequence (Q96KQ7 913-1193 limits assumed): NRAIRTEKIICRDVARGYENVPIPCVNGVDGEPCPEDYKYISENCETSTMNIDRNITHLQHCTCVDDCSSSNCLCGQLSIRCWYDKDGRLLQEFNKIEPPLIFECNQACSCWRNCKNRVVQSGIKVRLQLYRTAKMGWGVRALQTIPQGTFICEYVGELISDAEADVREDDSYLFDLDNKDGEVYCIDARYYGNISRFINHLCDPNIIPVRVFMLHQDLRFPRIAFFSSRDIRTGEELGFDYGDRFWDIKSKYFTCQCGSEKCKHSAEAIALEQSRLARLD
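Methyltransferase reactions run at room temperature for 2 h (20 nM enzyme, 500 nM biotin-H3K9 peptide, 20 uM SAM) after a 15 min compound preincubation; product detected by AlphaScreen beads and anti-H3K9me1 antibody.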
BAZ2B block: BAZ2B (human) inhibition | Q9UIF8 | AlphaScreen BAZ2B-H3K14Ac peptide displacement | Potency, µM (titrated, usually from 114 µM), for inactives: top-dose activity change, negative = inhibition, most hits filed as inhibitors | 360,000 compounds, 4.4% hits | AID 504333; further: on the % scale 0 is the no-effect control and ±100 the full control effect; nearly all actives have a fitted effect of over 60% in size
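AlphaScreen luminescence quantifies BAZ2B engagement of H3K14Ac peptide; the protein and biotinylated peptide are both at 50 nM final, buffer PBS pH 7.4 with 0.01% Tween-20, all steps at room temperature.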
JMJD2A Tudor: blocks the human JMJD2A Tudor domain; O75164; AlphaScreen JMJD2A-Tudor / H3K4me3 peptide binding; Potency, µM (highest dose often 114 µM), for inactives: at the top dose activity change, negative = inhibition, actives largely listed as inhibitors; 390,000 compounds, 4.4% hits; AID 504339; further: on the % scale 0 is the no-effect control and ±100 the full control effect; nearly all actives have a fitted effect of over 50% in size
Sfp inh: blocks B. subtilis Sfp PPTase activity; Potency, µM, without a hit: largest response in the series, negative = inhibition, usual class: inhibitors; Biochemical Sfp PPTase activity, qHTS; Q9F4F7; 310,000 compounds, 3.5% hits;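 further: the enzyme is Sfp with the accession as filed and its product quenches rhodamine fluorescence; 0% = enzyme reaction without inhibitor and -100% = no enzyme wells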
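After 15 min at room temperature with compound, 15 nM Sfp received 5 uM rhodamine-CoA plus 12.5 uM BHQ-2-ybbR (50 mM Hepes pH 7.6, 10 mM MgCl2). Rate came from the fluorescence difference over 30 min, ex 525/em 598 nm.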
HP1b chromo inh: inhibitors of HP1-beta chromodomain binding to methylated histone tails | P83916 | AlphaScreen HP1-beta / biotin-H3K9me3 peptide binding | Potency, µM (top dose mostly 114 µM), for inactives: at the top dose activity change, negative = inhibition, actives largely listed as inhibitors | 390,000 compounds, 0.56% hits | AID 540317; further: nearly all actives have a fitted effect of over 70% in size
Target sequence (P83916 whole entry, looked up): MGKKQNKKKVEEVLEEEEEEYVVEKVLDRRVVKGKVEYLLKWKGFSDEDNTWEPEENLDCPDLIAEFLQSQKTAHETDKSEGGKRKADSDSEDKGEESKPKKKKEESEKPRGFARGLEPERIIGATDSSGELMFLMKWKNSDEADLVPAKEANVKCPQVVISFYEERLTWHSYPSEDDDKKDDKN
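Compound inhibition of the preformed complex between 50 nM HP1-beta and 50 nM biotinylated H3K9me3 peptide was read by AlphaScreen. Buffer was PBS pH 7.4 with 0.01% Tween-20. Incubations ran 30 min at room temperature, with 10 ug/mL donor/acceptor beads.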
An asterisk follows results filed as active; ? = inconclusive; nt = no result shown; ! = not active in a repeat; [ ] = remark or other dose. The call rests on the fitted dose curve; in most records, active means well fitted curve in the direction sought with a large enough effect; inconclusive means small, poorly fitted or top-dose-only effect, or another doubt; inactive means no such curve, though single readings can be large; an effect the other way counts as inactive or inconclusive. Potency means the concentration at half of the fitted maximal effect.

SMILES	G9a block	BAZ2B block	JMJD2A Tudor	Sfp inh	HP1b chromo inh
Cc1ccc2c(c1)/C(=C/c1ccc(F)cc1)C(=O)N2	-24.0%	-33.8%	?	-9.9%	-6.4%
O=c1[nH]c2ccc(NCc3ccc(-c4ccc(F)cc4)o3)cc2[nH]1	-23.3%[59 µM]	-30.8%	-14.9%	nt	65.5%
CCOC(=O)c1c(NC(=O)c2cccs2)sc2c1CCCC2	65.6%[59 µM]	37.1%	11.8%	15.9%	128.8%
CC[n+]1c(C)n(C)c2cc(S(=O)(=O)N(C)C)ccc21	nt	-38.9%	?	-4.1%	20.4%
CCn1cc(C(=O)N2CCN(c3ccc(F)cc3)CC2)c(=O)c2cc(S(=O)(=O)N3CCOCC3)ccc21	-12.1%[59 µM]	nt	-1.0%	nt	36.8%
COc1ccc(C(CC(=O)N2CCN(c3ccccc3)CC2)c2c(OC)cc(OC)c3c(-c4ccccc4)cc(=O)oc23)cc1 (stereo not drawn)	?	39.8µM*	nt	6.7%	nt
COc1cc(C(C)=O)ccc1OCC(=O)Nc1ccc(Cl)c(S(=O)(=O)N2CCOCC2)c1	?	2.0%	0.3%	nt	19.5%
CCN(Cc1ccccc1)C(=O)c1ccc2c(=O)n3c(nc2c1)CCC3	-26.8%	7.9%	-16.4%	nt	11.2%
Cc1ccc(C)c(NC(=O)CN(C)C(=O)c2ccc(S(=O)(=O)N(C)c3ccccc3)cc2)c1	18.0%[12.7 µM]	6.3%	-22.0%	nt	21.0%
Cc1ccc(-c2csc(N3CCN(c4cc5c(cc4Cl)nc(C)n5CCN4CCCCC4)CC3)n2)cc1	44.7µM*	-38.3%[57.1 µM]	39.8µM*	50.1µM*	-24.5%
NC(=S)Nc1cccc2cn[nH]c12	-23.0%	2.9%	-9.6%	56.2µM*	19.6%
CCOCCCn1c(=S)[nH]c2cc(C(=O)NCCc3ccc(OC)c(OC)c3)ccc2c1=O	nt	-0.6%	2.5%	-8.9%	52.6%
CC(C)Cn1c(N)c(C(=O)COC(=O)c2cc(-c3ccco3)nc3ccccc23)c(=O)n(C)c1=O	?	79.4µM*	39.8µM*	20µM*!	?
CC1(c2ccc(Cl)cc2Cl)NC(=O)N(CC(=O)NC2CCCCC2)C1=O (stereo not drawn)	-18.5%[12.7 µM]	2.9%	-16.7%	nt	16.6%
COCCn1nnnc1SCC(=O)c1ccccc1	38.2%[2.33 µM]	4.2%	-0.3%	50.1µM*	41.1%
COc1ccc(-n2nc(C(=O)N3CCCC(C)C3)c3c4ccccc4n(C)c3c2=O)cc1Cl (stereo not drawn)	-28.2%[59 µM]	nt	-22.0%	nt	6.4%
O=C(Nc1ccc(CN2CCOCC2)cc1)c1ccc(Cl)cc1Cl	16.6%[59 µM]	2.5%	-3.0%	19.5%	47.1%
COc1ccc(C2/C=C\CN(CC(C)C)CC(=O)N2Cc2cccc(F)c2)cc1 (stereo not drawn)	31.6µM*	nt	-36.0%	?	34.4%
CCN(c1ccc(C)cc1C)S(=O)(=O)c1nnc(NC(=O)CC(C)C)s1	2.4%[59 µM]	-1.3%	-5.3%	nt	30.6%
Cc1ccc(NC(=O)CN2CCCC2)cc1Br	50.1µM*	?	56.2µM*	-9.3%	0.5%
CCCCN(C)CCCNC(=O)C1CCC(CNS(=O)(=O)c2c(C)cc(C)cc2C)CC1 (stereo not drawn)	-5.2%[12.7 µM]	-0.7%	-30.2%	8.7%	31.5%
CCn1c(C)[n+](CC)c2ccc(S(=O)(=O)N(C)C)cc21	44.7µM*	?	0.0%	9.5%	24.2%
Cc1ccc(CNCc2ccco2)cc1	22.4µM*	56.2µM*	28.2µM*	-6.0%	-4.7%
COc1ccc(OC)c(NC(=O)CSc2nc3ccccc3c(=O)n2CCC(=O)NC2CCCCC2)c1	-1.5%[59 µM]	-0.7%	-19.7%	nt	43.7%
CCn1c(C)nc2cc(C(=O)NNC(=S)Nc3ccccc3)ccc21	44.7µM*	0.3%	-9.8%	19.2%	28.2%
SMILES	G9a block	BAZ2B block	JMJD2A Tudor	Sfp inh	HP1b chromo inh
COc1ccc2c(c1)CC/C(=C/c1ccco1)C2=O	?	35.5µM*	-33.6%	-3.6%	?
CCOc1ccccc1C1N=C(N)Nc2nc3ccccc3n21 (stereo not drawn)	14.3%[59 µM]	-9.3%	-22.0%	nt	12.4%
C=CCSc1nsc(NC(=O)Nc2ccc(F)cc2)n1	nt	28.9%	-3.0%	11.3%	95.2%
CCC/C=C(\CCC)C(NC(=O)c1cccs1)c1ccc(C(F)(F)F)cc1 (stereo not drawn)	nt	nt	nt	15.7%	nt
CCc1cc2c(=O)n(Cc3ccco3)c(SCC(=O)N(C)C3CCS(=O)(=O)C3)nc2s1 (stereo not drawn)	?	-2.2%	-23.0%	7.94µM*	14.8%
CN(N)C(=S)Nc1ccc(Cl)cc1	15.8µM*	-30.6%	0.7%	-9.6%	36.5%
CCN(c1ccccc1)S(=O)(=O)c1cc2c(cc1C)N(C)CCO2	79.4µM*	?	?	9.6%	2.4%
CCCCNc1nc(C)nc2c1nc(-c1ccccc1)n2C1CCN(Cc2ccccc2)C1 (stereo not drawn)	nt	nt	nt	6.3%	nt
COc1ccc(C)cc1Nc1n[n+](-c2ccccc2)c(-c2ccc(NC(C)=O)cc2)s1	31.6µM*	?	-29.7%	?	42.4%
Cc1ccc(-c2noc(CN(C(=O)COc3cc(C)cc(C)c3C)C(C)C)n2)cc1	26.8%[59 µM]	3.6%	8.4%	nt	51.9%
NC(N)=Nc1nc(-c2ccccc2)c2ccccc2n1	-23.6%	-14.4%	-16.1%	50.1µM*	34.7%
CC(=O)c1ccc2noc(-c3cccc(C)c3)c2c1	17.8µM*	-1.0%	1.4%	-7.7%	31.5%
CCn1c(SCC(=O)N2CCN(c3ccccc3)CC2)nc2c([nH]c3ccccc32)c1=O	-5.3%	-2.9%	3.5%	24.5%	26.5%
CCc1cccc(C)c1Nc1c(-c2ccc(N(C)C)cc2)nc2cnccn12	17.8µM*	15.8µM*	39.8µM*	nt	?
COc1ccc(S(=O)(=O)N2CCCC(C(=O)NCc3ccccn3)C2)cc1 (stereo not drawn)	-8.2%[59 µM]	8.3%	4.0%	5.2%	28.0%
O=C1C2CC=C(Cl)CC2C(=O)N1c1ncn[nH]1 (stereo not drawn)	?	56.2µM*	89.1µM*	5.8%	39.1%
CC(=O)Oc1cccc2c1C(=O)c1c(OC(C)=O)cc(C(=O)O)cc1C2=O	3.55µM*	?	?	-0.1%	17.5%
CCn1nnnc1NC(=O)c1cc(OC)c(OC)c(OC)c1	1.5%	-17.8%	79.4µM*	15.8%	7.9%
O=[N+]([O-])c1ccc(Cl)c(S(=O)(=O)/N=C(/Sc2ccc(Br)cc2)c2ccccc2)c1	nt	nt	?	nt	61.8%[57 µM]
O=C(N/N=C/c1ccccn1)c1ccc(NC(=O)c2ccc(F)cc2)cc1	50.1µM*	3.2%	-22.3%	-24.1%	39.6%
O=[N+]([O-])c1ccccc1S(=O)(=O)N1CCN(C2CCCC2)CC1	nt	79.4µM*	1.78µM*	-25.8%	?
Cc1ccc2c(c1C)-c1c(ccc(C)c1C)C(=O)C2=O	nt	nt	50.1µM*	nt	15.8µM*
CCC(=O)Nc1ccc(-c2nnc(SCC(=O)Nc3nccs3)n2C)cc1	39.8µM*	-5.4%	89.1µM*	8.3%	26.9%
CC(OC(=O)c1cccc(S(=O)(=O)N(C)C)c1)C(=O)NCc1ccc2c(c1)OCO2 (stereo not drawn)	?	4.3%	-5.5%	nt	28.0%

Compound activity: PubChem BioAssay, National Center for Advancing Translational Sciences (NCATS)
